Source: paper PMC7862700, “An all-to-all approach to the identification of sequence-specific readers for epigenetic DNA modifications on cytosine”

Legend:
Assay in all cases: DAPPL (digital affinity profiling via proximity ligation, sequencing); 10 mM Tris-HCl pH 7.5, 50 mM NaCl, 1 mM DTT, 4% glycerol, room temperature, 30 min; GST-TFs on glutathione beads, 16-mer random dsDNA library, 0.1% formaldehyde crosslink after washing; high values mean tight binding
Conditions in all cases: protein: recombinant; tags: N-terminal GST; dsDNA, one strand shown
FLI1 = target: T1, FLI1 (Homo sapiens, UniProt Q01543 1-452)
T1 sequence: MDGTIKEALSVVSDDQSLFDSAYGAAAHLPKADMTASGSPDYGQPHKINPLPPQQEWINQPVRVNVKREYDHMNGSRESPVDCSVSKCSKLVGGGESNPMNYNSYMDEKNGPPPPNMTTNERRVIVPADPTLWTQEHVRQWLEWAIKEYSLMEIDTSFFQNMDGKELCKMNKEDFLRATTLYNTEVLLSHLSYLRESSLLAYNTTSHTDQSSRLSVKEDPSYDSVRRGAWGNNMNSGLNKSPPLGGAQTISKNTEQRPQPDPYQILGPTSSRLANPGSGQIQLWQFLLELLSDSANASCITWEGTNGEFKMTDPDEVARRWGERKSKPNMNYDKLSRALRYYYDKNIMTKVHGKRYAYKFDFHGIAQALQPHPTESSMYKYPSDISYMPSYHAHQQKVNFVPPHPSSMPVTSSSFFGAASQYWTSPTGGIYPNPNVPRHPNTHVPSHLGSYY
Method in brief: (§1)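 Yeast served to express human transcription factors as GST fusions, which were then captured on glutathione beads and labelled with DNA barcodes. Pooled with a tag-only sample, they were incubated with 200 nmole of a 16-mer random double-stranded DNA library for 30 min at room temperature in Tris/NaCl/DTT/glycerol buffer, washed, crosslinked with 0.1% formaldehyde, ligated by proximity, amplified by PCR and sequenced. Dividing each hexamer's read frequency for a factor by its frequency for the tag-only sample gives the binding signal.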

SPIC = target: T2, SPIC (Homo sapiens, UniProt Q8N5J4 1-248)
T2 sequence: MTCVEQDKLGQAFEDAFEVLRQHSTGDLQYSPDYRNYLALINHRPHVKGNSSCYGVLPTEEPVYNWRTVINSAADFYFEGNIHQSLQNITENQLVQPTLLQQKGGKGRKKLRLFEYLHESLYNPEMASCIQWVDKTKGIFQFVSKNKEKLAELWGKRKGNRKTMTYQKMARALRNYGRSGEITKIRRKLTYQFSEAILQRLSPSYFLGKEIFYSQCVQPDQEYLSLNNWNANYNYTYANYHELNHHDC
Method in brief: as §1

ELF4 = ELF4 (Homo sapiens, UniProt Q99607 1-663)
Sequence of ELF4 (Q99607 whole entry): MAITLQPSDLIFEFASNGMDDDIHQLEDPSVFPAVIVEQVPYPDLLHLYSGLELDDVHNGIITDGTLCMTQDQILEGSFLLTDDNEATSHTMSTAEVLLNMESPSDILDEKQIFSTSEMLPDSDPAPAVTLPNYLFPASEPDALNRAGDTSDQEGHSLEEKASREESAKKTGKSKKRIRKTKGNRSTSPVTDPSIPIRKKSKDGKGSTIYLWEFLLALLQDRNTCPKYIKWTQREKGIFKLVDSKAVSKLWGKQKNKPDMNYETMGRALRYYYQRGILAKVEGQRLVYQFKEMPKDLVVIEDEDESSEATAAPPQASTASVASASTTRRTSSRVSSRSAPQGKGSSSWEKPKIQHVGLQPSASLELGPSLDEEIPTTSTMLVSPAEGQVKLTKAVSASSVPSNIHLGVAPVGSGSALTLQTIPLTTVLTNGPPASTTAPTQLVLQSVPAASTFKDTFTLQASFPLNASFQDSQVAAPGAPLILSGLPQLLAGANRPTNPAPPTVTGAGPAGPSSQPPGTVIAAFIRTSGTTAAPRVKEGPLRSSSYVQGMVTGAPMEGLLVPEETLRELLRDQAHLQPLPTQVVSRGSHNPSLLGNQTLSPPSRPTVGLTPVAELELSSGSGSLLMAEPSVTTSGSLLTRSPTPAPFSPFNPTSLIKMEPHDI
Method in brief: as §1

ETV2 = target: T3, ETV2 (Homo sapiens, UniProt O00321 1-342)
T3 sequence: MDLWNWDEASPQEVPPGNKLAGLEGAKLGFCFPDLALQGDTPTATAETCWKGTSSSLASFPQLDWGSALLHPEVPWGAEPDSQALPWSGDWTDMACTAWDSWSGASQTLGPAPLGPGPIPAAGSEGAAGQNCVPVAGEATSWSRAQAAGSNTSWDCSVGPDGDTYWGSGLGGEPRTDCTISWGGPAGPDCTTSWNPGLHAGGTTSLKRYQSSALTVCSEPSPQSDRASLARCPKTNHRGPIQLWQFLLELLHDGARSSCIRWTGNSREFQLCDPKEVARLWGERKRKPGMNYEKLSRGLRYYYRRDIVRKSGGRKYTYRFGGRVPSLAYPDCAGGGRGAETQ
Method in brief: as §1

ELK1 = target: T4, ELK1 (Homo sapiens, UniProt P19419 1-428)
T4 sequence: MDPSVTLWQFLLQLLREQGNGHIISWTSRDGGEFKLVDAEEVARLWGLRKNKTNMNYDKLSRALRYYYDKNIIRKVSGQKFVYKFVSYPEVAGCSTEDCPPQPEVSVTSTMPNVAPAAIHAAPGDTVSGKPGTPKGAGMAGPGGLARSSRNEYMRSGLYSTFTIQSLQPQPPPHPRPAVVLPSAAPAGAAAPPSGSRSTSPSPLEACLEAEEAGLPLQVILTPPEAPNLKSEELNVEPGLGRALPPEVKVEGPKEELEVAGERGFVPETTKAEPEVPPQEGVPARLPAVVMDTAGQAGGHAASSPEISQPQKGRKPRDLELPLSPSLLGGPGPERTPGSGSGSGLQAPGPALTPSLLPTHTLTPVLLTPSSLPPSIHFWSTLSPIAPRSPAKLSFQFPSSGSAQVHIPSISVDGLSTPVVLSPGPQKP
Method in brief: as §1

GABPA = target: T5, GABPA (Homo sapiens, UniProt Q06546 1-454)
T5 sequence: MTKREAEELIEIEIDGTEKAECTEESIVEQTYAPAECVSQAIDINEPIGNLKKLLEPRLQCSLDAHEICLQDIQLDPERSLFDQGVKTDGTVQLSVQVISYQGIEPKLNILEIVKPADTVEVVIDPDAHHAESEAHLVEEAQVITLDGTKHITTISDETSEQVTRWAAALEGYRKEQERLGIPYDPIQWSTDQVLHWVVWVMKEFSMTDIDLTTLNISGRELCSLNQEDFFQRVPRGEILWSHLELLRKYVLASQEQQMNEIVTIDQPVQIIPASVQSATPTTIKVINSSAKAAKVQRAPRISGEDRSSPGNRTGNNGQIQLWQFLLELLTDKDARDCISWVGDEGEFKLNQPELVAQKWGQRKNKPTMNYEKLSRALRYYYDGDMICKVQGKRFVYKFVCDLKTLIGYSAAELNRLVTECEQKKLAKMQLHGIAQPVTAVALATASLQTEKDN
Method in brief: as §1

ERG = target: T6, ERG (Homo sapiens, UniProt P11308 1-479)
T6 sequence: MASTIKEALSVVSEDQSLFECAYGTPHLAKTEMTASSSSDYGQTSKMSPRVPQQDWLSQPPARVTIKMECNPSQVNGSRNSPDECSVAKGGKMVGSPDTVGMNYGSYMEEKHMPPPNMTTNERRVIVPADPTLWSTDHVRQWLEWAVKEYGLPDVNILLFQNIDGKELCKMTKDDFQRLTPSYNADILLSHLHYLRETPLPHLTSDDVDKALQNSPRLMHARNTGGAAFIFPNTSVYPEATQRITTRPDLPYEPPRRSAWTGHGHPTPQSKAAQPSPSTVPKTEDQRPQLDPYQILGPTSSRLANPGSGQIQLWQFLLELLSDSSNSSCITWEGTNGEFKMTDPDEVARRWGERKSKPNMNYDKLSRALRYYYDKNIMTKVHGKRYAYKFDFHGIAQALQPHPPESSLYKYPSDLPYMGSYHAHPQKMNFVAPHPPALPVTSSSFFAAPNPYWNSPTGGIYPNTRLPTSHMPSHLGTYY
Method in brief: as §1

ELF1 = ELF1 (Homo sapiens, UniProt P32519 1-619)
Sequence of ELF1 (P32519 whole entry): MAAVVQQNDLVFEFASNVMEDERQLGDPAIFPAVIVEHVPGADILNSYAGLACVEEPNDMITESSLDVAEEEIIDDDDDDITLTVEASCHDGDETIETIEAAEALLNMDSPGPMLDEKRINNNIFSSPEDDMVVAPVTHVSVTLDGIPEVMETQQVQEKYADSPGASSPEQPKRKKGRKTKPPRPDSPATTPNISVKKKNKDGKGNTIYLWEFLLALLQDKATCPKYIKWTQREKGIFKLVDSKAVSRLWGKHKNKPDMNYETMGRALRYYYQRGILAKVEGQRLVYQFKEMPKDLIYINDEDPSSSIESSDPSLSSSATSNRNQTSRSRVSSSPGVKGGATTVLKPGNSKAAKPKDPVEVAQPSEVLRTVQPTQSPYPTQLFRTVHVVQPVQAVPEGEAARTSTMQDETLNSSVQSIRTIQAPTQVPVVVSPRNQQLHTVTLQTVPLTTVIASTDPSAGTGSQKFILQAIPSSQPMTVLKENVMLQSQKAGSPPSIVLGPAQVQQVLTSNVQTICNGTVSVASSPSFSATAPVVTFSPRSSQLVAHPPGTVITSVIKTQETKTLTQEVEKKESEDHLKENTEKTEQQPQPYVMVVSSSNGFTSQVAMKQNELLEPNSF
Method in brief: as §1

SPI1 = SPI1 (Homo sapiens, UniProt P17947 1-270)
Method in brief: as §1

ELK3 = target: T7, ELK3 (Homo sapiens, UniProt P41970 1-407)
T7 sequence: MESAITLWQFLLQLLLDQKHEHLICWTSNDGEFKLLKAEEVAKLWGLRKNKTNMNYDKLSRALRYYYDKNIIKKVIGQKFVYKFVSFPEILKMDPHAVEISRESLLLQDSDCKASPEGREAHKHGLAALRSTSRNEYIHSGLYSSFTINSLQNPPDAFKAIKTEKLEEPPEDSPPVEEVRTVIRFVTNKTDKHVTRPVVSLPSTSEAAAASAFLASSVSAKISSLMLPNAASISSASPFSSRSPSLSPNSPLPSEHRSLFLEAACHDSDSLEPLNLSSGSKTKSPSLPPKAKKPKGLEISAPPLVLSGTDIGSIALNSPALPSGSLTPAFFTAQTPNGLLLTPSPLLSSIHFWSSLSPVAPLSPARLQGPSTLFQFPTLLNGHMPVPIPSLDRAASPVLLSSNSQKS
Method in brief: as §1

ELK4 = target: T8, ELK4 (Homo sapiens, UniProt P28324-2 1-405)
T8 sequence: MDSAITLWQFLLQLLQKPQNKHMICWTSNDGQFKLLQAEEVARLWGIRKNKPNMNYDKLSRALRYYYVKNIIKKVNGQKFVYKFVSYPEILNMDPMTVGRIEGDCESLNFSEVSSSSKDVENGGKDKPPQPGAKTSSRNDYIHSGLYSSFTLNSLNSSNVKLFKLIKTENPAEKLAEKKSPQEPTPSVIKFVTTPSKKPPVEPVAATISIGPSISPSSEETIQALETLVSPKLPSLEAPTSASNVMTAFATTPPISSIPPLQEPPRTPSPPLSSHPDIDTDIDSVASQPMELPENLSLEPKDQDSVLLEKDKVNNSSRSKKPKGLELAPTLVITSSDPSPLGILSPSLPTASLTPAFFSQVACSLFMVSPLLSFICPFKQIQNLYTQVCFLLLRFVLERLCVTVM
Method in brief: as §1

ETV3L = target: T9, ETV3L (Homo sapiens, UniProt Q6ZN32 1-361)
T9 sequence: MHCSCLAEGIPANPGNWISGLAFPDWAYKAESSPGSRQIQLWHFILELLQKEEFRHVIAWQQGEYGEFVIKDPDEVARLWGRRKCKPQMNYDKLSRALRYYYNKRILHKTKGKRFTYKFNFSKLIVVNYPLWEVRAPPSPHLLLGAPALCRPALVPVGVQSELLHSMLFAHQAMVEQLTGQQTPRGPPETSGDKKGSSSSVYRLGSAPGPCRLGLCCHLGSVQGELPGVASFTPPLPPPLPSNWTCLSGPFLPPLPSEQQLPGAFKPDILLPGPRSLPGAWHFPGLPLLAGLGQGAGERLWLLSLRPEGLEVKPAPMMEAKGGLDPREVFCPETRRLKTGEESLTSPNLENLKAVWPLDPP
Method in brief: as §1

ETV7 = target: T10, ETV7 (Homo sapiens, UniProt Q9Y603 1-341)
T10 sequence: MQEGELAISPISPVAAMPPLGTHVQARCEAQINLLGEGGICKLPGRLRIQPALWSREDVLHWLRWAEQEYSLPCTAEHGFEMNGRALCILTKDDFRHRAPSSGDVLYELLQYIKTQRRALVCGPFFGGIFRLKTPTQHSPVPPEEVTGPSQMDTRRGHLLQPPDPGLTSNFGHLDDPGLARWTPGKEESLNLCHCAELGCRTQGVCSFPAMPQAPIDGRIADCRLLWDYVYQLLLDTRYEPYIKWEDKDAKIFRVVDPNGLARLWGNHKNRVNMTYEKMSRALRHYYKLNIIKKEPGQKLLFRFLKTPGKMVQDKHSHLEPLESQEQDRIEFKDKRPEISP
Method in brief: as §1

ETV3 = target: T11, ETV3 (Homo sapiens, UniProt P41162-2 1-143)
T11 sequence: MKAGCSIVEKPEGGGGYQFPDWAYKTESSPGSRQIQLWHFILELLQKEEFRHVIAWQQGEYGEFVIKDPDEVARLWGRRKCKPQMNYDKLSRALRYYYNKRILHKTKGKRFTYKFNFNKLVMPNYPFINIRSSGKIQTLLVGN
Method in brief: as §1

ETV6 = ETV6 (Homo sapiens, UniProt P41212 1-452)
Sequence of ETV6 (P41212 whole entry): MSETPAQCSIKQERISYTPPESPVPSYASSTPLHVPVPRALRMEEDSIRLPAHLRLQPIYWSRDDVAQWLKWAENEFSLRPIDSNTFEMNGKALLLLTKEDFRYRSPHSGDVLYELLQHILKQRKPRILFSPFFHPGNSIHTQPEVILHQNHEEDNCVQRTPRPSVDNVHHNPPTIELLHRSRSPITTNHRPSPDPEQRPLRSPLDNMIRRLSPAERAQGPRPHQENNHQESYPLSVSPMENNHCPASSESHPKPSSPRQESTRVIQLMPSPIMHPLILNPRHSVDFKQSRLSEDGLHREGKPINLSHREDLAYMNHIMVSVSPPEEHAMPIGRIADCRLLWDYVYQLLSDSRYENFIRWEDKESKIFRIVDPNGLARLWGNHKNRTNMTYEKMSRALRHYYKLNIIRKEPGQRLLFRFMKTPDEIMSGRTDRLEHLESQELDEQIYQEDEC
Method in brief: as §1

Sequence	binding signal (FLI1)	binding signal (SPIC)	binding signal (ELF4)	binding signal (ETV2)	binding signal (ELK1)	binding signal (GABPA)	binding signal (ERG)	binding signal (ELF1)	binding signal (SPI1)	binding signal (ELK3)	binding signal (ELK4)	binding signal (ETV3L)	binding signal (ETV7)	binding signal (ETV3)	binding signal (ETV6)
TGGCGT	1.01 fold enrichment (6-mer frequency, TF over GST control)	1.04 fold enrichment (6-mer frequency, TF over GST control)	1.01 fold enrichment (6-mer frequency, TF over GST control)	1.05 fold enrichment (6-mer frequency, TF over GST control)	–	–	–	–	–	–	–	–	–	–	–
CGCGGC	1.1 fold enrichment (6-mer frequency, TF over GST control)	–	1.15 fold enrichment (6-mer frequency, TF over GST control)	1.01 fold enrichment (6-mer frequency, TF over GST control)	1.08 fold enrichment (6-mer frequency, TF over GST control)	1.15 fold enrichment (6-mer frequency, TF over GST control)	1.05 fold enrichment (6-mer frequency, TF over GST control)	1.04 fold enrichment (6-mer frequency, TF over GST control)	1.05 fold enrichment (6-mer frequency, TF over GST control)	1 fold enrichment (6-mer frequency, TF over GST control)	1.12 fold enrichment (6-mer frequency, TF over GST control)	1.01 fold enrichment (6-mer frequency, TF over GST control)	1.03 fold enrichment (6-mer frequency, TF over GST control)	1.04 fold enrichment (6-mer frequency, TF over GST control)	1.15 fold enrichment (6-mer frequency, TF over GST control)
